Test results as given in PubChem BioAssay (NCATS).
Some of the results follow. Results filed as inconclusive are left out. A number with no mark means an inactive call. Activity calls are given as the source filed them. The call rests on the fitted dose curve; in most records, active means well fitted cell-killing curve with a large enough effect; inconclusive means small, poorly fitted or top-dose-only effect, or effect the other way; inactive means no such curve, though single readings can be large or run the other way.

Experiment: qHTS for Inhibitors of the vitamin D receptor (VDR): Hit Validation using a Cytotoxicity Assay (AID 602204); further: nearly all actives have a fitted effect of over 75% in size;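 on Potency: cells co-treated with VDR agonist LG190178 at 300 nM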
Conditions: cytotoxicity counter-screen, cell viability; series mostly up to 48.3 µM; activity change, negative = cytotoxicity: at the top concentration
Text: The vitamin D receptor (VDR) is a ligand-activated transcription factor and is partially responsible for the regulation of the endocrine system. This includes the transcriptional regulation of genes involved in the production of the parathyroid hormone (PTH) and the regulation of the blood calcium level. High levels of PHT can cause hypercalcemia in the case of primary and tertiary hyperparathyroidism. The VDR-mediated gene regulation, activated by its ligand 1,25-dihydroxyvitamin D3 (1,25-(OH)2D3), is governed by the recruitment of coactivators. Our hypothesis is that small molecules, with the ability to inhibit the interaction between VDR and certain coactivators, are able to selectively modulate VDR-mediated transcription. Our long term objective is the application these VDR-coactivator inhibitors to study the role of VDR-coactivator binding for specific VDR regulated genes. Ultimately, these molecules can be developed into new treatments for hypercalcemic hyperparathyroidism. No small molecule or non-peptide inhibitors are known for the VDR-coactivator interaction.
In a collaboration between the University of Wisconsin, Milwaukee and the NIH Chemical Genomics Center (NCGC) a HTS-compatible enzymatic assay was developed. The assay uses fluorescence polarization as its read-out to measure the inhibition between VDR and coregulator peptide SRC2-3 exerted by small molecules. This assay was used to screen the NIH Molecular Libraries Small Molecule Repository (MLSMR). Cytotoxicity caused by screening compounds is a major concern for cell-based assays. This assay quantifies the amount of ATP generated by living cells and compounds that are active in this assay are undesirable for the project due to cytotoxicity. High concentrations of cycloheximide (protein synthesis inhibitor) and DMSO were used as positive and negative control, respectively.
NIH Chemical Genomics Center [NCGC]
NIH Molecular Libraries Probe Centers Network [MLPCN]
Assay Submitter (PI): Alexander Arnold, University of Wilwaukee
Plate: 384 white, solid bottom, tissue culture treated
Step 1: Plate 20,000 cell per well (32 uL)
Step 2: 4 hours incubation
Step 3: Add screening compounds
Step 5: 18 hour incubation
Step 6: Add Cell-Titer Glo (25 uL)
Step 7: 30 minutes incubation
Step 8: Read luminescence
Potency means the concentration at half of the fitted maximal effect.

Row | SMILES | activity change, negative = cytotoxicity [%] | Potency
1 | CC(=O)N1CC[n+]2c(-c3ccc([N+](=O)[O-])cc3)csc21 | 23.8 | 
2 | Cc1cccc(Oc2c([N+](=O)[O-])c(=O)n(C)c3ccccc23)c1 | -7.37 | 
3 | O=C(/C=C/c1ccc(Cl)c([N+](=O)[O-])c1)c1cccnc1 | 1.26 | 
4 | CCOC(=O)c1sc(=S)n2c1[nH]c(=O)c1ccc(C(=O)OC)cc12 | 17 | 
5 | C[C@@H](NC(=O)OC(C)(C)C)c1nnc(S(=O)(=O)Cc2ccccc2)o1 | 9.4 | 
6 | CC1CCN(C(=S)c2ccc(-c3ccc(Cl)cc3Cl)o2)CC1 | -16 | 
7 | COc1ccc(CS(=O)/C(Cl)=C(/Cl)C(=O)Nc2ccc(OC)nc2)cc1 (centres undefined) |  | 2.59 µM (active)
8 | C=CCOc1ccc(/C=C2/C(=O)ON=C2C)cc1OCC | 5.44 | 
9 | CSc1nnc(NC(=O)c2nc(S(=O)(=O)Cc3ccc(C)cc3)ncc2Cl)s1 |  | 16.4 µM (active)
10 | O=c1cc(CO)oc(C(Nc2cccc(C(F)(F)F)c2)c2ccccn2)c1O (centres undefined) | -0.379 | 
11 | COc1ccc(OCc2nnc3n2N=C(c2ccccc2)C(CC(=O)O)S3)cc1 (centres undefined) | 9.43 | 
12 | O=[N+]([O-])/C=C/c1ccc2c(ccn2Cc2ccccc2)c1 |  | 9.2 µM (active)
13 | Cc1cccc(CS(=O)(=O)c2ncc(Cl)c(C(=O)Nc3ccc(F)cc3)n2)c1 |  | 11.2 µM (active)
14 | Cc1cccc([C@H]2[C@@H]3C=CC[C@@H](C)[C@@H]3C(=O)N2Cc2ccccc2)c1 |  | 23.8 µM (active)
15 | Cc1cc(C)nc(S/C=C/C(=O)c2ccccc2)n1 |  | 23.8 µM (active)
16 | Cc1ccc(-c2nc3ccccn3c2Nc2c(C)cccc2C)o1 | -7.48 | 
17 | O=C(/C=C/c1ccccc1)c1ccccc1O | -29.7 | 
18 | O=C(/C=C/c1ccc(Cl)cc1Cl)c1cccnc1 | 0.284 | 
19 | CCOc1ccc(N(Cc2ccccc2)C(=O)c2nc(S(C)(=O)=O)ncc2Cl)cc1 |  | 16.8 µM (active)
20 | Cc1nc(-c2ccccc2)sc1C(=O)/C=C/c1ccccc1 | -27.8 | 
21 | O=c1[nH]c(/C=C\c2cccc(C(F)(F)F)c2)nc(O)c1[N+](=O)[O-] | 17.3 | 
22 | CCCCS(=O)(=O)c1oc(-c2cccs2)nc1S(=O)(=O)c1ccccc1 |  | 9.47 µM (active)
23 | O=C1C=C(c2ccc(Cl)cc2)C(=O)N1Nc1ccccc1 |  | 23.1 µM (active)
24 | c1ccc2c(C[n+]3csc4ccccc43)cccc2c1 | 0.478 | 
